Reference: PubChem BioAssay (EPA / NIEHS)
Calls of active or inactive are those of the source. The calls were made as follows: active = hit-call score of the fitted dose curve at least 0.9, where 1 is the maximum; inactive = score below 0.9.

How the values were obtained:
[1] = ATG_GLI_CIS: Attagene CIS-FACTORIAL HepG2 Assay for human Zinc Finger Protein GLI1 (AID 2282945); conditions: HepG2, Attagene cis-factorial reporter mRNA, GLI element; actives raise or lower the signal
In short: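 Transiently transfected HepG2 cells report endogenous transcription factor activity via cis-element-driven reporter units. After 24 h compound exposure, reporter mRNA was measured by RT-PCR with capillary electrophoresis; bidirectional fitting against DMSO baseline.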

[2] = ATG_GRE_CIS: Attagene CIS-FACTORIAL HepG2 Assay for human Glucocorticoid Response Elements (GRE) (AID 2282947); conditions: HepG2 GRE cis-reporter, Attagene multiplex mRNA; actives raise or lower the signal
In short: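 Fluorescence intensity of reporter-specific cDNA fragments, separated by capillary electrophoresis, provides the signal. Constructs carry cis-regulating promoters in transiently transfected HepG2 liver cells; 24 h incubation; fitting is bidirectional against DMSO.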

[3] = ATG_M_32_CIS: Attagene CIS-FACTORIAL HepG2 Assay for M32 Transcription Factor (Internal Marker) (AID 2282949); conditions: HepG2 Attagene cis-factorial M32 reporter, mRNA; actives raise or lower the signal;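 also: background control marker of the multiplexed CIS panel rather than a real target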
In short: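 HepG2 transfectants (cis-regulated reporter transcription units) dosed 24 h. Reporter mRNA by RT-PCR plus CE, analysed as gain or loss relative to DMSO.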

[4] = ATG_M_06_CIS: Attagene CIS-FACTORIAL HepG2 Assay for M06 Transcription Factor (Internal Marker) (AID 2282950); conditions: HepG2 Attagene CIS-FACTORIAL M06 internal marker reporter; actives raise or lower the signal
In short: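 Fluorescence-labelled RT-PCR products from cis-promoter reporter units, cut with HpaI and resolved by capillary electrophoresis, give the signal. Cells are human HepG2, dosed for 24 h. Serves as background control, fitted relative to DMSO.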

[5] = molecular target: Hepatocyte nuclear factor 6 (Homo sapiens) (UniProt Q9UBC0); test: ATG_HNF6_CIS: Attagene CIS-FACTORIAL HepG2 Assay for human Hepatocyte Nuclear Factor 6 (HNF6) (AID 2282952); conditions: HepG2 Attagene cis-factorial HNF6 reporter transcription; actives raise or lower the signal
Hepatocyte nuclear factor 6 (Homo sapiens), sequence (Q9UBC0 whole entry, looked up, the tested form may be a part): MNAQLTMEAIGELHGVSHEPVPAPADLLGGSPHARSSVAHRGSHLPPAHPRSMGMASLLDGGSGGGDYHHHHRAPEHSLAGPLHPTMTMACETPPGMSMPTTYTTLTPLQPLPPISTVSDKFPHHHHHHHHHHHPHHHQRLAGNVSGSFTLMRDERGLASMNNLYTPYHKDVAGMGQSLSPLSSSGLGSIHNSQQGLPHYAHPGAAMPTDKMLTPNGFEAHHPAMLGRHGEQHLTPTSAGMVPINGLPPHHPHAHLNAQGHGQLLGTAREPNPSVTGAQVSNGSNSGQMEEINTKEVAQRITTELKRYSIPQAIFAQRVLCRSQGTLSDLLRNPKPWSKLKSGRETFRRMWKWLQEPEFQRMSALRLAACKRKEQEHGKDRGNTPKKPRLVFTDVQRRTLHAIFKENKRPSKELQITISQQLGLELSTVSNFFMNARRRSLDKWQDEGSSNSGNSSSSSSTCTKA
In short: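 First, HepG2 cells were transfected with the multiplexed cis reporter library and dosed with chemical for 24 h. Next, RNA was reverse-transcribed, PCR-amplified and fluorescently labelled. Finally, HpaI-digested fragments were read by capillary electrophoresis.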

[6] = molecular target: Heat shock factor protein 1 (Homo sapiens) (UniProt Q00613); test: ATG_HSE_CIS: Attagene CIS-FACTORIAL HepG2 Assay for human Heat Shock Transcription Factor 1 (HSE) (AID 2282953); conditions: HepG2 HSE cis-reporter, Attagene RNA transcription; actives raise or lower the signal
Heat shock factor protein 1 (Homo sapiens), sequence (Q00613 whole entry, looked up): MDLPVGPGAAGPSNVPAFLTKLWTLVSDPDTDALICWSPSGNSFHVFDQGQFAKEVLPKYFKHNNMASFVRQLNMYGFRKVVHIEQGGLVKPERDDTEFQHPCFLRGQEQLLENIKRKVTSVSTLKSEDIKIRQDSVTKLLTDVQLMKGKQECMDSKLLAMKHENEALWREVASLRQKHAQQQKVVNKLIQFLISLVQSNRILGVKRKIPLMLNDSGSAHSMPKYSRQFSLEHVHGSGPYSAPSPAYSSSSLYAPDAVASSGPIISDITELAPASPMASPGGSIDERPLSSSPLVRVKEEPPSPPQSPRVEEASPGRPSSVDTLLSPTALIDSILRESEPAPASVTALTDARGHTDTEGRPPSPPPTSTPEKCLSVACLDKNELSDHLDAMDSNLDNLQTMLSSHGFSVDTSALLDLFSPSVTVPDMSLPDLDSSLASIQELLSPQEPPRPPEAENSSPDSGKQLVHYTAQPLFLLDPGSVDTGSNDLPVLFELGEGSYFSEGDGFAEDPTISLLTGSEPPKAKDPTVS
In short: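 After a 24 h incubation with test chemical, transfected HepG2 cells were harvested for RNA; reporter transcripts were measured by RT-PCR and capillary electrophoresis. Values reflect gain or loss of signal relative to DMSO.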

[7] = ATG_MRE_CIS: Attagene CIS-FACTORIAL HepG2 Assay for human Metal Responsive Element (MRE) (AID 2282954); conditions: HepG2 MRE cis-reporter transcription, Attagene multiplex; actives raise or lower the signal
In short: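 Measured here is mRNA induction from an MRE cis-element reporter in HepG2 after 24 h, quantified by fluorescence of labelled RT-PCR products on capillary electrophoresis; gain- and loss-of-signal fits use DMSO as baseline.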

[8] = ATG_PBREM_CIS: Attagene CIS-FACTORIAL HepG2 Assay for human Phenobarbital-responsive Enhancer Module (PBREM) (AID 2282955); conditions: HepG2 PBREM cis-reporter, Attagene multiplexed transcription; actives raise or lower the signal
In short: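 HepG2 cells transiently transfected with multiple cis-regulated reporter units measure endogenous transcription factor activity; 24 h compound exposure. Reporter mRNA quantified by RT-PCR, fluorescent labelling, HpaI digestion and capillary electrophoresis; bidirectional fit versus DMSO.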

[9] = molecular target: Paired box protein Pax-6 (Homo sapiens) (UniProt P26367); test: ATG_Pax6_CIS: Attagene CIS-FACTORIAL HepG2 Assay for human Paired Box 6 (PAX6) (AID 2282956); conditions: HepG2 CIS-FACTORIAL PAX6 reporter transcription, RNA readout; actives raise or lower the signal
Paired box protein Pax-6 (Homo sapiens), sequence (P26367 whole entry, looked up): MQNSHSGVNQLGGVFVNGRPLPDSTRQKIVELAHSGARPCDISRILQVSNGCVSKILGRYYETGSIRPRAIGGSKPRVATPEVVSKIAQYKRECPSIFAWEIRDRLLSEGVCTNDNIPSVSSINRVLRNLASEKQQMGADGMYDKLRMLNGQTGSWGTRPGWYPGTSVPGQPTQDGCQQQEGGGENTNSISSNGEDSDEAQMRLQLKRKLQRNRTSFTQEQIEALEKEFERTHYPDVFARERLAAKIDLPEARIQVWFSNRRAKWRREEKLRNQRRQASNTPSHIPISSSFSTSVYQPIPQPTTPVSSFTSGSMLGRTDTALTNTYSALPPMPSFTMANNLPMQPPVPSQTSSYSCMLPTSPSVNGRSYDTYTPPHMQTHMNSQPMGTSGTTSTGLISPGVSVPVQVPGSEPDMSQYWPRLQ
In short: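 Read-out is reporter transcript level, measured by RT-PCR with fluorescent primer extension and capillary electrophoresis after 24 h dosing of transfected HepG2 cells. Activity in either direction fitted relative to DMSO control.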

[10] = ATG_RORE_CIS: Attagene CIS-FACTORIAL HepG2 Assay for human RAR-related Orphan Receptor Element (RORE) (AID 2282959); conditions: HepG2 Attagene cis-factorial RORE reporter, mRNA; actives raise or lower the signal
In short: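 HepG2 cells carrying transiently transfected cis-regulated reporter units; RORE-driven reporter mRNA quantified 24 h post-dosing by RT-PCR, 6-FAM primer extension, HpaI digestion and capillary electrophoresis. Bidirectional fit versus DMSO.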

[11] = ATG_Sox_CIS: Attagene CIS-FACTORIAL HepG2 Assay for human SRY-box transcription factor (SOX) (AID 2282960); conditions: HepG2 Attagene cis-factorial SOX reporter, mRNA; actives raise or lower the signal
In short: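 HepG2 cells transiently transfected with multiple cis-regulated reporter units, then dosed for 24 h. Reporter mRNA quantified by RT-PCR, fluorescent labelling, HpaI digestion and capillary electrophoresis; bidirectional fit versus DMSO.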

[12] = molecular target: Transcription factor Sp1 (Homo sapiens) (UniProt P08047); test: ATG_Sp1_CIS: Attagene CIS-FACTORIAL HepG2 Assay for human Specificity Protein 1 (Sp1) (AID 2282961); conditions: HepG2 Sp1 cis-reporter transcription, actives raise or lower the signal
Transcription factor Sp1 (Homo sapiens), sequence (P08047 whole entry, looked up): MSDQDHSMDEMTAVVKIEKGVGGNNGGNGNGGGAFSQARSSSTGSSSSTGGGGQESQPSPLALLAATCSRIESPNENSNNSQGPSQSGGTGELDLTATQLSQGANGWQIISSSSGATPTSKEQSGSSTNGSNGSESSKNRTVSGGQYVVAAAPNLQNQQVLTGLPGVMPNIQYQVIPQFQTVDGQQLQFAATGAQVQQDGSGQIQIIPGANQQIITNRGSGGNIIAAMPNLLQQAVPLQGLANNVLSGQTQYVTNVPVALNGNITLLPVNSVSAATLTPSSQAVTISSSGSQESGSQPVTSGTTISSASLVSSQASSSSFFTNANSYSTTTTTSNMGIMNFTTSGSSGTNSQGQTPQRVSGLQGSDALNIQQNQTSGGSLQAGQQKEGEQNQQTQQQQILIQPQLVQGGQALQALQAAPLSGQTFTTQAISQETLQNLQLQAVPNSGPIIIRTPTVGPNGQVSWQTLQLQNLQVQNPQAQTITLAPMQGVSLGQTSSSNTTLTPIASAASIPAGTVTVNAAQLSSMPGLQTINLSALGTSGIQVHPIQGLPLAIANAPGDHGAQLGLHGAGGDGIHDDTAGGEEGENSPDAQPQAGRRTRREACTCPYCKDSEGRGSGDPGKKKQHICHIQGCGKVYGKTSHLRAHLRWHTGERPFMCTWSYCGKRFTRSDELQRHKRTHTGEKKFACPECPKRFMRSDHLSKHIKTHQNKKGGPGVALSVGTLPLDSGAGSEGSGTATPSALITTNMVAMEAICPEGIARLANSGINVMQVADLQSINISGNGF
In short: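 HepG2 cells transiently transfected with multiplexed cis-regulated reporter constructs, chemical exposure 24 h. Reporter mRNA quantified by RT-PCR with capillary electrophoresis; bidirectional fit relative to DMSO.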

[13] = ATG_SREBP_CIS: Attagene CIS-FACTORIAL HepG2 Assay for human Sterol Regulatory Element Binding (SREBP) (AID 2282962); conditions: HepG2 Attagene cis-factorial SREBP reporter, mRNA; actives raise or lower the signal
In short: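 Endogenous SREBP activity read as cis-element-driven reporter transcript in transiently transfected HepG2, 24 h post-dosing; quantified via RT-PCR plus capillary electrophoresis of fluorescent fragments. Gain or loss of signal fitted relative to DMSO baseline.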

[14] = molecular target: Signal transducer and activator of transcription 3 (Homo sapiens) (UniProt P40763); test: ATG_STAT3_CIS: Attagene CIS-FACTORIAL HepG2 Assay for human Signal Transducer and Activator of Transcription 3 (STAT3) (AID 2282963); conditions: HepG2, Attagene cis-factorial STAT3 reporter transcription; actives raise or lower the signal
Signal transducer and activator of transcription 3 (Homo sapiens), sequence (P40763 whole entry, looked up, the tested form may be a part): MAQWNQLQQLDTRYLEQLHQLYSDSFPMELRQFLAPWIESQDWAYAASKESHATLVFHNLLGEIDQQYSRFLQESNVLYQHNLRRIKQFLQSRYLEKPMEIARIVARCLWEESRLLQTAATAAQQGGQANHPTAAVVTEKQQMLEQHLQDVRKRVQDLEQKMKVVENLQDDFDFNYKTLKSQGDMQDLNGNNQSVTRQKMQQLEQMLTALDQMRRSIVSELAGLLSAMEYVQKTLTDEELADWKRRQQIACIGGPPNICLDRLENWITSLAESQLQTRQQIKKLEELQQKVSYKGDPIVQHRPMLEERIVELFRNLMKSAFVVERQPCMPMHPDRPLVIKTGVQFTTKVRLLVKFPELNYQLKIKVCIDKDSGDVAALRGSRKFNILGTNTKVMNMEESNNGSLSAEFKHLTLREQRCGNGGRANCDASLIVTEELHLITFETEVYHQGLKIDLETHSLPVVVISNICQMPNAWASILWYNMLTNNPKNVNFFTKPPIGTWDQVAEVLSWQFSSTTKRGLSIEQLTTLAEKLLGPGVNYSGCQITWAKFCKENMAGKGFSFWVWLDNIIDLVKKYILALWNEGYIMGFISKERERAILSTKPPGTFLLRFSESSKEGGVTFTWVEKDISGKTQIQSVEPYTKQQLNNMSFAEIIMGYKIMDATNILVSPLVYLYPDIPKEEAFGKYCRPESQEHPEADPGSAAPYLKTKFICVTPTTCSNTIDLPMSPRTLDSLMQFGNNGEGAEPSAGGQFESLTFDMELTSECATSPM
In short: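 Fluorescence intensity of 6-FAM-labelled reporter fragments, separated by capillary electrophoresis after RT-PCR, gave the signal. Cells were HepG2 transfected with cis-element reporter units and treated 24 h; fitting was bidirectional relative to DMSO.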

[15] = ATG_TA_CIS: Attagene CIS-FACTORIAL HepG2 Assay for human TA Basal Promoter (AID 2282964); conditions: HepG2 Attagene CIS-factorial TA basal promoter reporter; actives raise or lower the signal
In short: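 Multiplexed mRNA reporter assay, HepG2, 24 h. Reporter cDNA amplified, 6-FAM primer-extended, HpaI-cut, CE-sized; DMSO = negative control and baseline.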

[16] = ATG_ISRE_CIS: Attagene CIS-FACTORIAL HepG2 Assay for human Interferon Regulatory Factor 1 (IRF1) binding to an Interferon-Stimulated Response Element (ISRE) (AID 2282948); conditions: HepG2 ISRE cis-reporter (Attagene), mRNA transcription readout; actives raise or lower the signal
In short: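 Endogenous transcription factor activity read as reporter transcript abundance via RT-PCR and capillary electrophoresis. HepG2 cells transiently transfected, 24 h chemical exposure. Gain or loss fitted against DMSO baseline.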

[17] = molecular target: Hypoxia-inducible factor 1-alpha (Homo sapiens) (UniProt Q16665); test: ATG_HIF1a_CIS: Attagene CIS-FACTORIAL HepG2 Assay for human Hypoxia Inducible Factor 1 (HIF1A) (AID 2282951); conditions: HepG2 Attagene cis-factorial HIF1a reporter transcription; actives raise or lower the signal
Hypoxia-inducible factor 1-alpha (Homo sapiens), sequence (Q16665 whole entry, looked up): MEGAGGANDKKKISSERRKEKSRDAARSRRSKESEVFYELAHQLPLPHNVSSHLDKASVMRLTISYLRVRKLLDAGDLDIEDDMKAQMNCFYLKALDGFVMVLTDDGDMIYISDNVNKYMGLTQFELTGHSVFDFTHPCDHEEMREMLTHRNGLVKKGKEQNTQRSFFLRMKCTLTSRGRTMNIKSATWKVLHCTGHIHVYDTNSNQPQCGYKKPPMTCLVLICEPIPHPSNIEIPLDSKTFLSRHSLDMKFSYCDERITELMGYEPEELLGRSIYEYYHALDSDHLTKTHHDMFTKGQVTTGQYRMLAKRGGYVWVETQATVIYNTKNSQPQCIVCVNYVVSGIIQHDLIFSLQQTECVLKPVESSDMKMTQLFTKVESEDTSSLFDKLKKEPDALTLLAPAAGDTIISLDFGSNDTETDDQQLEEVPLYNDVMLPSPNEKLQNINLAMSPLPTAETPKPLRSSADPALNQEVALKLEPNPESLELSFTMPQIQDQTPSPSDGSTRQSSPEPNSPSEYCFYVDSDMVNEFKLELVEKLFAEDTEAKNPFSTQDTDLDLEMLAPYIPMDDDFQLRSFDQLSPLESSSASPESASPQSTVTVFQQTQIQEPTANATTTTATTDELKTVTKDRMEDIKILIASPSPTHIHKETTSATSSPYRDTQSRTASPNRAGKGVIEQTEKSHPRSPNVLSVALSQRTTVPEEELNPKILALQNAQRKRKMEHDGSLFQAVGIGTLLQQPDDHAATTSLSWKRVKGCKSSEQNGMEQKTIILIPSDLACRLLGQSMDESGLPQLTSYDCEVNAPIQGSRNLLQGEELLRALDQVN
In short: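 HepG2 cells transiently transfected with multiple cis-regulated reporter transcription units measure endogenous transcription factor activity. After 24 h exposure, reporter mRNA is quantified by RT-PCR with 6-FAM labelling, HpaI digestion and capillary electrophoresis. Bidirectional fitting against DMSO.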

[18] = ATG_PXRE_CIS: Attagene CIS-FACTORIAL HepG2 Assay for human Pregnane X Receptor Element (PXRE) (AID 2282957); conditions: HepG2 Attagene CIS-FACTORIAL PXRE reporter, mRNA; actives raise or lower the signal
In short: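 After a 24 h chemical incubation, total RNA from transfected HepG2 cells was reverse-transcribed and reporter cDNA amplified, FAM-labeled, HpaI-digested and sized by capillary electrophoresis. DMSO served as baseline for bidirectional curve fitting.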

[19] = ATG_PPRE_CIS: Attagene CIS-FACTORIAL HepG2 Assay for human Peroxisome Proliferator-activated Response Element (PPRE) (AID 2282958); conditions: HepG2 PPRE cis-element reporter, Attagene transcription factor profiling; actives raise or lower the signal
In short: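 HepG2 cells are transiently transfected with multiplexed cis-promoter reporter units to report endogenous PPAR activity. After 24 h dosing, reporter mRNA is read by RT-PCR and capillary electrophoresis. Fitting is bidirectional against DMSO.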

Measured: AC50

Nc1ncnc2nc[nH]c12
inactive: [1] | [2] | [3] | [4] | [5] | [6] | [7] | [8] | [9] | [10] | [11] | [12] | [13] | [14] | [15]

CCCCC(CC)COC(=O)/C=C/c1ccc(OC)cc1 (stereo unspecified)
inactive: [1] | [2] | [16] | [3] | [4] | [17] | [6] | [7] | [9] | [10] | [11] | [12] | [13] | [14] | [15]
active: [18] 39.4 µM

NC(=O)Nc1ccccc1
inactive: [1] | [2] | [3] | [4] | [17] | [6] | [7] | [8] | [9] | [18] | [10] | [11] | [12] | [13] | [14] | [15]

CC=C(C)C=CC=C(C)C
inactive: [1] | [2] | [16] | [3] | [4] | [17] | [6] | [7] | [8] | [9] | [10] | [11] | [12] | [13] | [14] | [15]
active: [18] 6.96 µM

C=CC(=O)OCCCCCCCCCC
inactive: [1] | [2] | [16] | [3] | [4] | [17] | [6] | [7] | [9] | [10] | [11] | [12] | [13] | [14] | [15]

O=C(O)C(F)(F)C(F)(F)C(F)(F)C(F)(F)C(=O)O
inactive: [1] | [2] | [16] | [3] | [4] | [5] | [6] | [7] | [9] | [18] | [10] | [11] | [12] | [13] | [15]

CC(C)C(=O)OCCOc1ccccc1
inactive: [1] | [2] | [16] | [3] | [4] | [17] | [5] | [8] | [19] | [10] | [11] | [12] | [13] | [14] | [15]

c1ccc2cnccc2c1
active: [18] 27.6 µM
inactive: [1] | [2] | [16] | [3] | [4] | [17] | [7] | [8] | [9] | [19] | [10] | [11] | [12] | [13] | [14] | [15]

C=CCCCCCCCCC=O
active: [18] 100 µM | [19] 64.2 µM
inactive: [1] | [3] | [4] | [17] | [5] | [7] | [9] | [10] | [11] | [12] | [13] | [15]

CC1=CC=C(C(C)C)CC1
active: [18] 3.61 µM
inactive: [1] | [16] | [3] | [4] | [17] | [5] | [6] | [8] | [9] | [11] | [12] | [13] | [14] | [15]

CCCCOCC(C)O (stereo unspecified)
inactive: [1] | [16] | [3] | [4] | [17] | [5] | [6] | [7] | [9] | [18] | [10] | [12] | [13] | [14] | [15]

CC1=NN(c2ccc(S(=O)(=O)O)cc2)C(=O)C1N=Nc1ccccc1 (stereo unspecified)
active: [18] 100 µM
inactive: [1] | [16] | [3] | [4] | [17] | [5] | [6] | [19] | [10] | [11] | [12] | [13] | [14] | [15]

CC(Cl)COP(=O)(OCC(C)Cl)OCC(C)Cl (stereo unspecified)
active: [18] 4.13 µM
inactive: [1] | [16] | [3] | [4] | [17] | [5] | [7] | [8] | [19] | [10] | [11] | [12] | [13] | [14] | [15]
